The list is not random: actives were taken first. Their share in the collection is about 2.9%.
PAFAH1B2 FP inh: inhibitors of human PAFAH1B2. hit rate 1.2% among 340,000. recombinant PAFAH1B2, FP-rhodamine activity probe, fluorescence polarization. inhibition, % at 3.39 µM. P68402;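 active = inhibition above the mean of all tested compounds plus 3 SD, cut at about 24% in these data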;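 also: 0% = enzyme with DMSO and 100% = wells lacking PAFAH1B2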
Target sequence (P68402 whole entry, looked up): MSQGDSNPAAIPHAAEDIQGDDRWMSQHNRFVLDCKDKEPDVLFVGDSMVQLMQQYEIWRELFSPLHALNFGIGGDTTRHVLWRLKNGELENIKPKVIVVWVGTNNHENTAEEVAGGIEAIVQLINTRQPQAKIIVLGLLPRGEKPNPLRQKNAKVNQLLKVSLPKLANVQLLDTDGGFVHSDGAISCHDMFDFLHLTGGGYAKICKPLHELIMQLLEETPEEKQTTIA
PAFAH1B3 inh: blocks human PAF acetylhydrolase 1B catalytic subunit 3 | Q15102 | recombinant PAFAH1B3, FP-rhodamine probe, fluorescence polarization | inhibition, % at 3.39 µM | hit rate 0.28% among 340,000;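 active = inhibition above the screen-wide average of all tested compounds plus 3 SD, cut at about 25% in these data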;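 also: 0% = enzyme with DMSO only and 100% = wells lacking PAFAH1B3 protein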
Target sequence (Q15102 whole entry, looked up): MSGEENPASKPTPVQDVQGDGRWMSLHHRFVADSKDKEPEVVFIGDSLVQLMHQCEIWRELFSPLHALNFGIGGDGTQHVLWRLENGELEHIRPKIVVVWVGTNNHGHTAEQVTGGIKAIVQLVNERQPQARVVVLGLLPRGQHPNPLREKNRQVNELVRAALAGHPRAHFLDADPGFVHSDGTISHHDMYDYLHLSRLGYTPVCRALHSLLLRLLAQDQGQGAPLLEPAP
pPAFAH FP inh: pPAFAH (human) enzyme inhibition; inhibition, % at 3.39 µM; hit rate 1.5% among 330,000; recombinant pPAFAH, FP-rhodamine probe fluorescence polarization; Q13093;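 active = inhibition above the mean inhibition across the screen plus 3 SD, cut at about 25% in these data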;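 also: inhibitors block binding of the rhodamine activity-based probe so polarization drops; 0% = enzyme with DMSO and 100% = wells lacking pPAFAH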
PAFAH2 inh: PAFAH2 (human) inhibition. Q99487. recombinant PAFAH2, FP-rhodamine activity probe, fluorescence polarization. inhibition, % at 3.39 µM. hit rate 0.99% among 340,000;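 active = inhibition above the mean over all tested compounds plus 3 SD, cut at about 30% in these data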;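 also: inhibitors block probe labeling of enzyme so polarization drops; 0% = enzyme with DMSO and 100% = wells lacking PAFAH2 protein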
Fam108B counter: blocks mouse Fam108B hydrolase in RBBP9 counter-screen; recombinant Fam108B, FP-Rh probe fluorescence polarization; inhibition, % at 9.51 µM; hit rate 0.33% among 300,000;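 active = inhibition above the screen mean inhibition plus 3 SD, computed separately per campaign, cut at about 18% in these data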;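 also: inhibitors lower polarization as less probe binds the enzyme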
PME-1 primary: PME-1 (human) inhibition; recombinant PME-1, FP-Rh probe fluorescence polarization; hit rate 0.53% among 320,000; Q9Y570; inhibition, % at 5.9 µM; AID 2130;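 active = inhibition above the campaign mean of all compounds plus 3 SD, cut at about 26% in these data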;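 also: competitive labeling of PME-1 active site by serine hydrolase directed probe; 0% = PME-1 with DMSO and 100% = wells lacking PME-1 enzyme; inhibitors block probe labeling so polarization falls and inhibition rises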
The depositor's hits bear a star; / = no result given.

SMILES	PAFAH1B2 FP inh	PAFAH1B3 inh	pPAFAH FP inh	PAFAH2 inh	Fam108B counter	PME-1 primary
CC(=O)N1C(C)(C)CC(=NOC(=O)c2ccc(C)cc2)CC1(C)C	0	10	25*	83*	-3	-6
COc1ccc(C(=O)c2sc3nc(-c4ccccc4)ccc3c2N)cc1OC	8	2	30*	8	3	1
CC(Oc1ccccc1F)C(=O)NNC(=O)Cc1ccc(S(=O)(=O)N2CCOCC2)s1 (stereo not given)	8	4	/	5	/	/
O=C(Nc1nnc(S(=O)(=O)N2CCCC2)s1)c1ccccc1Br	6	6	3	-5	-2	2
Clc1ccc(SCCn2ccnc2)cc1	35*	7	0	1	0	-1
COC(=O)CSc1nc2cc(C)ccc2cc1C#N	2	10	10	-2	-5	3
CC(C)(C)N1[C@@H](CC(=O)O)c2cc(C(F)(F)F)ccc2S1(=O)=O	3	14	-5	0	-3	0
O=C(Cn1cnc2scc(-c3ccccc3)c2c1=O)NCc1ccco1	-2	0	25*	-1	-4	-4
Cc1csc(=O)n1CCC(=O)OCC(=O)N(CC(C)C)c1c(N)n(Cc2ccccc2)c(=O)[nH]c1=O	4	13	26*	-5	-7	9
Cc1ccc(NC(=O)COC(=O)Cc2csc(-c3cccc(F)c3)n2)cc1C	20	8	27*	2	-8	-7
Nc1c(N=Nc2ccccc2F)c(=O)[nH]n1-c1ccccc1	3	10	8	2	10	36*
O=C(Cc1ccc(NS(=O)(=O)c2ccc(Cl)c(Cl)c2)cc1)NCCN1CCOCC1	8	-2	/	1	/	/
CCCCC(=O)Nc1ncc(S(=O)(=O)c2ccc([N+](=O)[O-])cc2)s1	1	0	-2	8	-6	0
O=C(C[C@H]1C/C=C/CC[C@H](Cc2ccc(F)cc2)C(=O)O[C@H](c2ccccc2)CNC1=O)NCCO	30*	9	13	9	/	/
Cc1ccc(S(=O)(=O)NCCCCC(NC(=O)OC(C)(C)C)C(=O)O)cc1 (stereo not given) (tested in a mixture with another compound)	5	0	3	-2	0	5
COc1cccc(NC(=O)COC(=O)c2nc(Cl)ccc2Cl)c1	-5	2	9	-3	0	-4
CC(NC(=O)/C=C/c1cnc2ccccc2n1)C12CC3CC(CC(C3)C1)C2 (stereo not given)	24*	8	5	12	-2	-4
CCOC(=O)c1c(C)[nH]c(C(=O)OCc2ccc(F)cc2)c1C	2	8	/	6	/	/
CC(=O)Nc1ccc(C(=O)OCc2ccc(Br)cc2)cc1	26*	1	0	34*	-3	-3
CN(C)C(=O)COC(=O)c1ccccc1Nc1ccc(SC(F)F)cc1	4	9	26*	6	4	-4
COc1cc(C2OC(=O)c3ccccc3S2)cc(OC)c1OC (stereo not given)	2	7	3	6	-2	6
Cc1cccc(NS(=O)(=O)c2cccc(C(=O)N3CCCC3)c2)c1	2	0	27*	-2	-1	2
O=C(CN(Cc1ccccc1)S(=O)(=O)c1ccc2c(c1)OCCO2)N/N=C/c1ccc(F)cc1	-1	3	33*	-5	-17	-21
COc1ccc2c(CC(=O)OCC(=O)Nc3cccc(C)c3)coc2c1	-4	10	33*	-3	/	-5
Cc1ccc(C(=O)ON=C2CCN(c3ccc([N+](=O)[O-])cc3)CC2)cc1	3	6	8	77*	-4	0
SMILES	PAFAH1B2 FP inh	PAFAH1B3 inh	pPAFAH FP inh	PAFAH2 inh	Fam108B counter	PME-1 primary
CCOC(=O)C1CCN(C(=O)CSc2ccc(Cl)cc2)CC1	2	3	6	2	5	0
Fc1ccc2[nH]c3c(N4CCN(c5ccccc5)CC4)ncnc3c2c1	0	4	10	14	16	46*
COc1ccccc1C(CNC(=O)c1cccc(S(=O)(=O)Nc2ccc(C)cc2)c1)N1CCCC1 (stereo not given)	2	4	31*	2	0	2
CC(C)CNC(=O)COC(=O)c1cc(Cl)cc(Cl)c1N	4	8	-2	3	9	2
CC(C)Cc1ccc(C(C)NC(=O)Cc2ccc(S(=O)(=O)N3CCOCC3)s2)cc1 (stereo not given)	4	1	30*	0	-2	0
CCN1C(=O)[C@H]2[C@@H](c3ccc(SC4CCCCC4)cc3)N3CCCC[C@@]3(C(=O)OC)[C@H]2C1=O	1	-1	2	8	-6	1
CC(CCc1ccccc1)NC(=O)CN1CCSc2ccccc21 (stereo not given)	7	-1	-1	7	2	14
COc1ccc(C(=O)N2CCN(C(=O)C3CCCO3)CC2)cc1[N+](=O)[O-] (stereo not given)	-4	4	0	5	/	/
O=C(Nc1ccc(S(=O)(=O)N2CCCCC2)cc1)c1ccco1	2	-5	5	5	-3	-1
O=C(COC(=O)/C=C/c1ccccc1[N+](=O)[O-])Nc1ccc(S(=O)(=O)N2CCOCC2)cc1	9	9	0	0	/	/
Cc1ccc(NS(=O)(=O)c2ccccc2)c2c1CC(C)(C)O2	2	-3	29*	1	-4	14
Nc1c(C(=O)Nc2ccc(Cl)c(C(=O)O)c2)sc2nc3c(cc12)CCCC3	7	16	22	6	-2	9
CC(C)(C)OC(=O)[C@H]1[C@H](c2ccc([N+](=O)[O-])cc2)C2(C(=O)c3ccccc3C2=O)C2c3ccccc3C=NN21 (stereo not given in full)	84*	2	11	7	6	3
Cc1ccc(S(=O)(=O)N2[C@@H](c3ccccc3)C(C(=O)O)=CC[C@H]2c2cccc(C)c2)cc1	38*	18	2	6	2	-3
CN(C(=O)CSc1n[nH]c(N)n1)C1CCCCC1	0	11	0	-5	/	/
COc1ccc(CNCCC2(C(C)C)CCOC(C)(C)C2)cc1 (stereo not given)	6	2	0	2	6	1
Cc1ccc(S(=O)(=O)c2nc(S(=O)(=O)c3ccc(C)cc3)c(N3CCN(CCO)CC3)s2)cc1	3	3	26*	0	1	5
COc1cc(C(=O)NCCCCc2ccccc2)cc(OC)c1OC	4	4	9	-2	0	2
COc1ccc(C(=O)CSC2=C(C#N)C3(CCCCC3)C(C#N)=C(N)N2)cc1	27*	5	5	0	0	-3
O=c1cc(-c2ccc([N+](=O)[O-])cc2)nc2cc(-c3ccc(F)cc3)[nH]n12	58*	10	33*	17	8	-1
COc1cc(/C=C/C(=O)OCC(=O)N2CCCCCC2)ccc1OCC#N	-1	0	-1	17	-4	1
Cc1cc(OCC(=O)OCC(=O)N(C)c2c(N)n(Cc3ccccc3)c(=O)[nH]c2=O)ccc1Cl	1	4	4	0	-1	-3

Compound activity deposited in PubChem BioAssay by The Scripps Research Institute Molecular Screening Center.
